Reference: PubChem BioAssay AID504332 (National Center for Advancing Translational Sciences (NCATS), 2011)
The whole screen tested about 350,000 compounds, of which about 31,000 (8.9%) were called active. Another 15% or so got no clear call; they are omitted. Calls come from the whole dose curve; as a rule, active = well fitted inhibition curve with a large enough effect; inconclusive = small, poorly fitted or top-dose-only effect; inactive = no such curve, though single readings can be large or run the other way. Shown is part of a subset that was picked to be rich in actives.

What follows are compounds tested against Histone-lysine N-methyltransferase EHMT2 (Homo sapiens) (UniProt Q96KQ7) (assay: qHTS Assay for Inhibitors of Histone Lysine Methyltransferase G9a). Conditions: G9a H3K9 monomethylation, AlphaScreen, 2 h; series mostly up to 59 µM; activity, negative = inhibition: at the top concentration.
Histone-lysine N-methyltransferase EHMT2 (Homo sapiens), sequence (Q96KQ7 913-1193 limits assumed): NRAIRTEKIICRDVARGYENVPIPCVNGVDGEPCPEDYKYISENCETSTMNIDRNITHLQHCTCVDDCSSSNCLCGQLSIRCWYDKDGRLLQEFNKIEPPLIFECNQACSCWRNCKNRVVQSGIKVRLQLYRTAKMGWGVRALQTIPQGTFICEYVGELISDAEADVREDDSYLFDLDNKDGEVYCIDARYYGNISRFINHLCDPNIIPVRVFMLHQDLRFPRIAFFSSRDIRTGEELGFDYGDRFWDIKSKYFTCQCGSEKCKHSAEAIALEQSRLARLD
Method in brief: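 Compounds were preincubated with 20 nM G9a for 15 min, after which biotinylated H3K9 peptide (500 nM) and SAM (20 uM) started a 2 h room-temperature reaction. Monomethylated product was quantified by antibody-based AlphaScreen chemiluminescence.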
% is set by controls: 0 for no effect and ±100 for the full control effect; potency is the fitted concentration of half-maximal effect.
Note: nearly all actives have a fitted effect of over 75% in size.

| Compound | activity, negative = inhibition | Potency |
| --- | --- | --- |
| CC(=O)Nc1ccc(NC(=O)CCN2C(=O)C3CC=CCC3C2=O)cc1 (stereo not given) | -17% [at 12.7 µM] (inactive) |  |
| COc1cc(NC(=O)CCn2nc(C)cc2C)cc(OC)c1OC | 7.03% (inactive) |  |
| COC(=O)c1sc2ncccc2c1OCc1ccc(Cl)cc1Cl | 15.5% (inactive) |  |
| CCc1ccccc1NC(=O)CN(C)C(=O)COc1ccc(C)nc1[N+](=O)[O-] | 23% (inactive) |  |
| CC(=O)c1sc(N2C(=O)c3oc4ccccc4c(=O)c3C2c2ccc(C)cc2)nc1C (stereo not given) |  | 2 µM (active) |
| CCSc1ncc(Cl)c(C(=O)Nc2c(C(=O)c3ccccc3)oc3ccccc23)n1 | -5.28% (inactive) |  |
| Cc1ccc2oc(C(=O)Nc3ccc(S(=O)(=O)N4CCCCCC4)cc3)cc(=O)c2c1 | 11.5% (inactive) |  |
| CCC(=O)N1CCN(c2ccccc2NC(=O)COc2cccc(C)c2C)CC1 | 14.4% [at 102 µM] (inactive) |  |
| COc1cc([N+](=O)[O-])ccc1NC(=O)COC(=O)CCOc1ccc(C)cc1 | 0.0833% (inactive) |  |
| O=c1c2ccccc2ccc2ccc(P(=O)(O)O)cc12 | 2.62% [at 0.501 µM] (inactive) |  |
| c1cncc(-c2nc(N3CCNCC3)c3ccccc3n2)c1 | 8.14% [at 0.501 µM] (inactive) |  |
| CCCCN(C(=O)c1ccc(C)o1)c1c(N)n(CCCC)c(=O)[nH]c1=O | 4.93% [at 0.501 µM] (inactive) |  |
| COc1ccc(Br)cc1C1CC(=O)Nc2c1c(C)nn2-c1nc(C)cc(C)n1 (stereo not given) | -45.2% (inactive) |  |
| COc1ccc(CNCCCO)cc1OC | 5.75% (inactive) |  |
| N#C/C(=C\c1ccccc1C(F)(F)F)C(=O)Nc1ccccc1F | 7.49% (inactive) |  |
| CCCCC(=O)OC1=CN(Cc2ccccc2)S(=O)(=O)c2ccccc21 | 111% (inactive) |  |
| COc1ccc(CN2CCC(n3nccc3NC(=O)CCCc3ccccc3)CC2)cc1C | 24.6% [at 102 µM] (inactive) |  |
| COC(=O)N/N=C/c1c[n+]([O-])c2ccccc2[n+]1[O-] | -33.5% (inactive) |  |
| O=C(Nc1cc(Cl)cc(Cl)c1)c1ccc2c(c1)N(Cc1cccc(Cl)c1)C(=O)c1ccccc1S2=O (stereo not given) | 6.71% (inactive) |  |
| CCOC(=O)[C@H]1[C@H]2COc3ccc(C)cc3[C@@H]2N2C(=O)CN(Cc3ccc(F)cc3)C(=O)[C@@]12C | 9.53% [at 0.501 µM] (inactive) |  |

| Compound | activity, negative = inhibition | Potency |
| --- | --- | --- |
| O=C(c1cccnc1NCc1ccccc1)N1CCOCC1 | -30.2% (inactive) |  |
| CC(=O)Nc1cccc(-c2csc(Nc3cccc(C)n3)n2)c1 | -3.54% [at 0.0925 µM] (inactive) |  |
| CC1=C(C)CC2C(=O)N(c3cccc4ccccc34)C(=O)C2C1 (stereo not given) |  | 7.94 µM (active) |
| CCCN(C(=O)c1nc2nccc(C)n2n1)c1c(N)n(Cc2ccccc2)c(=O)[nH]c1=O | 3.83% [at 12.7 µM] (inactive) |  |
| COc1ccc(NC(=O)Cn2cc(C(=O)c3ccncc3)c(=O)c3cc(C)ccc32)cc1Cl | 3.8% [at 12.7 µM] (inactive) |  |
| CCOC(=O)C1CCN(C(=O)Nc2cccc(OC)c2)CC1 | 4.16% [at 102 µM] (inactive) |  |
| COc1ccc(C(=O)CN2C(=O)NC3(CCc4ccccc43)C2=O)c(OC)c1 (stereo not given) | 2.57% (inactive) |  |
| COC(=O)c1ccc(NCC(=O)c2ccccc2)cc1 |  | 50.1 µM (active) |
| CC(C)CC(=O)N1CCC(O)(CS(=O)(=O)Cc2ccccc2)CC1 | 11.5% [at 102 µM] (inactive) |  |
| CC(C)CNC(=O)COC(=O)/C=C/c1ccccc1[N+](=O)[O-] | 6.78% (inactive) |  |
| C=CCn1c(CSc2nc3ccccc3s2)nnc1SCC(=O)NCc1ccco1 |  | 44.7 µM (active) |
| Cc1ccc(NC(=S)Nc2ccc(F)cc2)cc1 | 0.197% [at 102 µM] (inactive) |  |
| CCOc1ccccc1C(=O)NCc1ccco1 |  | 44.7 µM (active) |
| CN(C)C(=O)c1ccc(NC(=O)COC(=O)c2cc3c(s2)CCCCC3)cc1 |  | 3.55 µM (active) |
| CCC(=O)/C=C1\Sc2ccccc2N1CC |  | 50.1 µM (active) |
| CCOc1ccc(S(=O)(=O)N2CCN(C(=S)NCC3CCCO3)CC2)cc1 (stereo not given) | -5.51% [at 102 µM] (inactive) |  |
| CC1CN(C(=O)CN2C(=O)NC(C)(c3ccccc3)C2=O)CC(C)O1 (stereo not given) | 5.65% [at 2.33 µM] (inactive) |  |
| CCOc1ccc(N2CC(C(=O)NCc3ccccn3)CC2=O)cc1 (stereo not given) | -6.32% [at 102 µM] (inactive) |  |
| CC(CN1CCOCC1)OC(=O)c1ccc(C(C)(C)C)cc1 (stereo not given) | 6.26% [at 0.501 µM] (inactive) |  |
| O=C(Nc1nnc(C2CC(=O)N(c3ccc(Cl)cc3)C2)s1)c1ccco1 (stereo not given) | -2.59% (inactive) |  |

| Compound | activity, negative = inhibition | Potency |
| --- | --- | --- |
| CN1C(C(=O)NCC2CC2)CC2Cn3c(nc4ccccc43)C21 (stereo not given) | 2.03% [at 2.33 µM] (inactive) |  |
| O=C(NCC#CCSc1nnc(-c2cccc3ccccc23)o1)c1cccs1 |  | 3.16 µM (active) |
| Cc1nnc(SCC(N)=O)n1CC1CCCO1 (stereo not given) | -0.186% [at 2.33 µM] (inactive) |  |
| Cc1cccc(OCCC(=O)Nc2cc(S(=O)(=O)N3CCCCC3)ccc2N2CCOCC2)c1 | -11.2% [at 102 µM] (inactive) |  |
| CC(=O)Nc1ccc(NC(=O)C2CCCN(S(=O)(=O)c3ccc4c(c3)CCCC(=O)N4)C2)cc1 (stereo not given) | -26.3% (inactive) |  |
| CCCC1(C(=O)OCC)NC(c2ccc(N(C)C)cc2)C2C(=O)N(c3ccc4c(c3)OCCO4)C(=O)C21 (stereo not given) |  | 8.91 µM (active) |
| Cc1nc2nc(SCC(=O)NC3CCC(C)CC3)nn2c(C)c1Cc1ccccc1Cl (stereo not given) | -39.2% (inactive) |  |
| N#Cc1ccsc1NC(=O)CN1CCCCC1 | -24.5% [at 102 µM] (inactive) |  |
| O=C(NN1C(=O)C2C3C=CC(C3)C2C1=O)c1ccco1 (stereo not given) |  | 12.6 µM (active) |
| Cc1c(Cl)cccc1NC(=O)c1noc2c1CCCC2 | 8.61% (inactive) |  |
| COCCn1c(C)cc(C(=O)CSc2nnc(C3CC3)n2C2CC2)c1C | -12.5% [at 12.7 µM] (inactive) |  |
| Cc1sc2ncnc(N3CCC(C(=O)NNC(=O)c4ccc(F)cc4)CC3)c2c1C | -33.1% (inactive) |  |
| O=C(NCCc1ccccc1)C(=O)NCC(c1ccco1)S(=O)(=O)c1ccccc1 (stereo not given) | -6.5% (inactive) |  |
| O=C(c1cccc2ccccc12)N1CCN(c2ccccc2F)CC1 |  | 2.82 µM (active) |
| CCOc1ccc2nc(Nc3nc4ccc(NC(C)=O)cc4s3)sc2c1 | -13.6% (inactive) |  |
| CCN(C(=O)CSc1nnc(C)n2c1cc1occc12)c1ccccc1 | -37.4% (inactive) |  |
| Cc1ccc(NC(=O)C2CC2c2ccccc2)cc1 (stereo not given) | 18.3% [at 2.33 µM] (inactive) |  |
| COc1ccc(NC(=O)COC(=O)c2n[nH]c3ccccc23)c(OC)c1 | 3.57% [at 12.7 µM] (inactive) |  |
| CCOc1cccc(-c2nn3c(-c4ccccn4)nnc3s2)c1 | -13.9% (inactive) |  |
| Cc1cc(C)n2nc(C(=O)OCC(=O)N(CCC#N)c3ccc(F)cc3)nc2n1 | 12.1% [at 0.501 µM] (inactive) |  |
